# Test results taken from PubChem BioAssay (EPA / NIEHS).
# Several values for one entry are separate records, joined by “and”; a condition that tells them apart may be missing. Equal entries are not always repeated. Results filed as inconclusive are left out. Where a structure was tested more than once in an assay, its records may differ in their call. Activity calls are given as the source filed them. The calls were made as follows, unless noted: active = hit-call score of the fitted dose curve at least 0.9, where 1 is the maximum; inactive = score below 0.9.
# Columns and labels:
# [1] = CCTE_Shafer_MEA_dev_burst_rate: CCTE's Neural Network Formation Assay for Burst Rate, Shafer Lab (AID 2284042);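 as to AC50: potency for loss of burst rate below DMSO control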
# Summary of the method: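 Primary rat cortical neurons on PEI-coated 48-well MEA plates (laminin added with cells at plating) (16 electrodes/well), exposed from plating to day 12, dosing renewed at DIV 5 and 9. Burst rate averaged over active electrodes, recorded DIV 5, 7, 9, 12, summarized as AUC; loss versus DMSO.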
# [2] = CCTE_Shafer_MEA_dev_per_burst_interspike_interval: CCTE's Neural Network Formation Assay for Burst Interspike Interval, Shafer Lab (AID 2284044);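 also: mean spike spacing inside bursts as AUC over recordings on days 5 7 9 12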;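 as to AC50: potency for a decrease of within-burst interspike interval below DMSO level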
# Summary of the method: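 Rat cortical primary cultures, 16 electrodes/well; compound from plating, renewed with full media change DIV 5 and 9. Spikes via adaptive detector; per-burst ISI well-mean over active bursting electrodes; AUC of DIV 5/7/9/12 recordings; loss-direction fit vs DMSO.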
# [3] = CCTE_Shafer_MEA_dev_burst_duration_mean: CCTE's Neural Network Formation Assay for Mean Burst Duration, Shafer Lab (AID 2284045);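 as to AC50: curve fitted for loss meaning shorter burst duration than DMSO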
# Summary of the method: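 Read-out: average first-to-last-spike interval within single-electrode bursts, averaged over bursting electrodes per well, then summarised as area under the curve across days 5, 7, 9 and 12. Developing rat cortical networks were exposed from day 0.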
# [4] = CCTE_Shafer_MEA_dev_inter_network_spike_interval_mean: CCTE's Neural Network Formation Assay for Mean Inter-network Spike Interval, Shafer Lab (AID 2284047)
# Summary of the method: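 Primary rat cortical neurons on 16-electrode MEA wells, exposed from plating day 0 through DIV 12, compound renewed at DIV 5 and 9 media changes. Mean interval between network-spike peaks recorded DIV 5, 7, 9, 12; collapsed as trapezoidal AUC, fitted downward versus DMSO.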
# [5] = CCTE_Shafer_MEA_dev_network_spike_number: CCTE's Neural Network Formation Assay for Number of Network Spikes, Shafer Lab (AID 2284048);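 also: synchronized bursts across electrodes counted on days 5 7 9 12 and integrated as AUC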;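 as to AC50: fit as a loss of signal meaning fewer network spikes than DMSO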
# Summary of the method: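 Developing networks of primary rat cortical neurons are treated over 12 days starting at plating, with media and compound fully replaced on DIV 5 and 9. Network spike counts from four recording days are integrated as trapezoidal AUC.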
# [6] = CCTE_Shafer_MEA_dev_network_spike_peak: CCTE's Neural Network Formation Assay for Mean Number of Electrodes in Network Spike, Shafer Lab (AID 2284049);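 as to AC50: fitted for loss of signal meaning fewer electrodes in network spikes than DMSO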
# Summary of the method: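 Rat cortical primary culture, 1.5 x 10^5 cells/well, 48-well MEA (16 electrodes/well). Dosing day 0 through DIV 12, full media/compound exchange DIV 5, 9. AxIS adaptive spike detection; AUC over days 5/7/9/12; loss-of-signal vs DMSO.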
# [7] = CCTE_Shafer_MEA_dev_spike_duration_mean: CCTE's Neural Network Formation Assay for Mean Spike Duration, Shafer Lab (AID 2284051);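 also: mean network spike duration pooled as area under curve over DIV 5 to 12 recordings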;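 as to AC50: potency for a decrease in mean network spike duration versus DMSO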
# Summary of the method: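 Primary rat cortical neurons on 16-electrode MEA wells (PEI-coated, laminin in plating drop), exposed from plating through DIV 12 with compound renewed at DIV 5 and 9. Mean network-spike duration recorded DIV 5, 7, 9, 12; trapezoidal AUC across days, DMSO baseline.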
# [8] = CCTE_Shafer_MEA_dev_network_spike_duration_std: CCTE's Neural Network Formation Assay for Standard Deviation of Network Spike Duration, Shafer Lab (AID 2284052);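 also: area under curve of spike duration SD across recording days 5 to 12; hits are decreases in network spike duration SD versus DMSO vehicle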
# Summary of the method: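 Primary rat cortical neurons on PEI-coated 16-electrode MEA wells, exposed from plating day 0 through day 12 with compound renewed at DIV 5 and 9. Network spike duration SD recorded on days 5, 7, 9, 12, collapsed as trapezoidal AUC; loss-of-signal fit versus DMSO.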
# [9] = CCTE_Shafer_MEA_dev_per_network_spike_spike_percent: CCTE's Neural Network Formation Assay for Percent of Spikes in a Network Spike, Shafer Lab (AID 2284054)
# Summary of the method: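 Rat primary cortical cultures, 1.5 x 10^5 cells/well on MEA. Continuous compound exposure d0–12, medium/compound renewed DIV 5, 9. Network-spike spike % (0.05 s peak window), AUC over 4 recordings, DMSO baseline.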
# [10] = UKN5_HCS_SBAD2_cell_viability: Viability Assessment in the University of Konstanz (UKN) Leist Lab Neurite Outgrowth Assay in human iPSC-derived immature Dorsal Root Ganglia Neurons (UKN5) (AID 2284056)
# Summary of the method: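 iPSC-derived immature peripheral neurons (SBAD2) seeded on Matrigel with CHIR99021, SU5402 and DAPT, dosed 1 h later for 24 h. Viability from Hoechst H-33342 and calcein-AM live staining, high-content imaging; bidirectional fit versus DMSO.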
# [11] = CCTE_Shafer_MEA_dev_LDH: CCTE's Lactate Dehydrogenase Assay for Cytotoxicity in the Neural Network Formation Assay, Shafer Lab (AID 2284068; active = hit-call score of the fitted dose curve at least 0.9, where 1 is the maximum;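 also: exposure for twelve days from plating with re-dosing on DIV 5 and 9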)
# Summary of the method: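 Primary rat cortical neurons were plated on PEI/laminin MEA plates and exposed from day 0 for twelve days, with compound renewed at DIV 5 and 9. Cytotoxicity was determined by spectrophotometric LDH assay relative to DMSO.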
# [12] = UKN5_HCS_SBAD2_neurite_outgrowth: University of Konstanz (UKN) Leist Lab Neurite Outgrowth Assay in human iPSC-derived immature Dorsal Root Ganglia Neurons (UKN5) (AID 2284070); settings: actives raise or lower the signal
# Summary of the method: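 SBAD2 iPSC-derived immature peripheral neurons on Matrigel, 100.000 cells/cm2, medium with CHIR99021 (1.5 uM), SU5402 (5 uM), DAPT (5 uM); compound added 1 h post-seeding for 24 h. Calcein-AM neurite area by high-content imaging; Hoechst H-33342 viability; bidirectional fit vs DMSO.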
# [13] = CCTE_Shafer_MEA_dev_active_electrodes_number: CCTE's Neural Network Formation Assay for Number of Active Electrodes, Shafer Lab (AID 2284040; active = hit-call score of the fitted dose curve at least 0.9, where 1 is the maximum;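 as to AC50: potency for loss of active electrodes versus DMSO so lower counts are hits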)
# Summary of the method: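 Primary rat cortical neurons on 16-electrode MEA wells, exposed from day 0 through day 12 with compound renewed at DIV 5 and 9 feeds. Active electrodes (mean firing ≥5 spikes/min) counted at DIV 5, 7, 9, 12; trapezoidal AUC across days, loss-of-signal versus DMSO.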
# [14] = CCTE_Shafer_MEA_dev_bursting_electrodes_number: CCTE's Neural Network Formation Assay for Number of Bursting Electrodes, Shafer Lab (AID 2284043; active = hit-call score of the fitted dose curve at least 0.9, where 1 is the maximum;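 as to AC50: potency is for loss of bursting electrodes relative to DMSO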)
# Summary of the method: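 Read-out is the per-well number of electrodes bursting at least once every 2 minutes, recorded on days 5, 7, 9 and 12 and collapsed by trapezoidal area under the curve. Cultures were primary rat cortical neurons on MEA plates, treated continuously from plating.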
# [15] = CCTE_Shafer_MEA_dev_AB: CCTE's Alamar Blue Assay for Cytotoxicity in the Neural Network Formation Assay, Shafer Lab (AID 2284083; active = hit-call score of the fitted dose curve at least 0.9, where 1 is the maximum;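 also: twelve days of exposure from plating with re-dosing on DIV 5 and 9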)
# Summary of the method: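 Primary rat cortical neurons on PEI-coated 48-well MEA plates, 1.5 x 10^5 cells/well in laminin drop; compound exposure from day 0 of plating for twelve days, renewed at medium changes on DIV 5 and 9. Viability read as resazurin reduction by fluorescence, relative to DMSO.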
# [16] = CCTE_Deisenroth_AIME_384WELL_CTox_Inactive: Cytotoxicity Assessment (CTOX) in CCTE's 384-well Estrogen Receptor Transactivation Assay without AIME metabolic competence (metabolism negative), Deisenroth Lab (AID 2284039; active = hit-call score of the fitted dose curve at least 0.9, where 1 is the maximum;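 also: cell viability via live-cell protease substrate cleaved to fluorescent probe; cells exposed 24 h to medium preincubated 2 h with alginate-water beads without S9; loss of fluorescence signal means loss of viability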)
# Summary of the method: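 VM7Luc4E2 cells, metabolism-negative arm: test chemicals (0.002–200 uM, 10 points) pre-incubated 2 h with alginate-water microspheres, then medium transferred to cells for 24 h. Viability read as protease-substrate cleavage to fluorescent probe; loss-of-signal, bidirectional fitting.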
# DIO2 (gene 1734) = assay: CCTE_GLTED_hDIO2: CCTE's human Deiodinase 2 (DIO2) Inhibition Assay, Great Lakes Toxicology and Ecology Division (GLTED) Lab (AID 2284050; active = hit-call score of the fitted dose curve at least 0.9, where 1 is the maximum)
# Summary of the method: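 Cell-free human DIO2 incubated 3 h with chemical; liberated iodide quantified by Sandell-Kolthoff absorbance. Triplicate plates; loss of signal fitted vs DMSO.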
# DIO3 (gene 1735) = assay: CCTE_GLTED_hDIO3: CCTE's human Deiodinase 3 (DIO3) Inhibition Assay, Great Lakes Toxicology and Ecology Division (GLTED) Lab (AID 2284055; active = hit-call score of the fitted dose curve at least 0.9, where 1 is the maximum;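 also: potency is for inhibition seen as loss of released iodide signal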)
# Summary of the method: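 Human DIO3 from an adenovirus expression system is incubated 3 h with test chemical. Released iodide is quantified by Sandell-Kolthoff absorbance, in triplicate plates. Loss of signal is fitted relative to DMSO.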
smiles,measurement,setting,value
CCOC(=O)CC(SP(=O)(OC)OC)C(=O)OCC (configuration not stated),outcome,[1],inactive
same,outcome,[2],inactive
same,outcome,[3],inactive
same,outcome,[4],inactive
same,outcome,[5],inactive
same,outcome,[6],inactive
same,outcome,[7],inactive
same,outcome,[8],inactive
same,outcome,[9],inactive
same,outcome,[10],inactive
same,outcome,[11],inactive
same,outcome,[12],inactive
CCOP(=S)(OCC)Oc1ccc([N+](=O)[O-])cc1,outcome,[13],inactive
same,outcome,[1],inactive
same,outcome,[14],inactive
same,outcome,[2],inactive
same,outcome,[3],inactive
same,outcome,[4],inactive
same,outcome,[5],inactive
same,outcome,[6],inactive
same,outcome,[7],inactive
same,outcome,[8],inactive
same,outcome,[9],inactive
same,outcome,[11],inactive
same,outcome,[15],inactive
S=C1NCCN1,AC50,[13],3.82 µM (active)
same,outcome,[1],inactive
same,outcome,[14],inactive
same,outcome,[2],inactive
same,outcome,[3],inactive
same,outcome,[4],inactive
same,outcome,[5],inactive
same,outcome,[6],inactive
same,AC50,[7],5.64 µM (active)
same,outcome,[8],inactive
same,outcome,[9],inactive
same,outcome,[11],inactive
same,outcome,[15],inactive
COP(=O)(OC)C(O)C(Cl)(Cl)Cl (configuration not stated),AC50,[13],11.6 µM (active)
same,outcome,[1],inactive
same,AC50,[14],36.9 µM (active) and 15 µM (active)
same,AC50,[2],90.8 µM (active)
same,outcome,[2],inactive
same,outcome,[3],inactive
same,outcome,[4],inactive
same,AC50,[5],2.98 µM (active)
same,outcome,[5],inactive
same,AC50,[6],75.4 µM (active) and 15 µM (active)
same,AC50,[7],50 µM (active) and 15 µM (active)
same,outcome,[8],inactive
same,AC50,[9],50 µM (active) and 15 µM (active)
same,AC50,[10],9.96 µM (active)
same,AC50,[11],3.52 µM (active) and 1.47 µM (active)
same,outcome,[12],inactive
same,AC50,[15],50 µM (active) and 1.05 µM (active)
CC1=NNC(=O)N(/N=C/c2cccnc2)C1,outcome,[16],inactive
same,outcome,[1],inactive
same,outcome,[14],inactive
same,outcome,[2],inactive
same,AC50,[3],24.8 µM (active)
same,outcome,[4],inactive
same,outcome,[5],inactive
same,outcome,[6],inactive
same,outcome,[7],inactive
same,outcome,[8],inactive
same,outcome,[9],inactive
same,outcome,[11],inactive
same,outcome,[15],inactive
CCCCSP(=O)(SCCCC)SCCCC,AC50,[13],34.3 µM (active) and 15.2 µM (active)
same,AC50,[1],71.4 µM (active)
same,outcome,[1],inactive
same,AC50,[14],32 µM (active) and 15.8 µM (active)
same,AC50,[2],50 µM (active) and 18.8 µM (active)
same,outcome,[3],inactive
same,outcome,[4],inactive
same,outcome,[5],inactive
same,AC50,[6],31.8 µM (active) and 16 µM (active)
same,AC50,[7],50 µM (active) and 16.1 µM (active)
same,outcome,[8],inactive
same,AC50,[9],68.3 µM (active) and 49.9 µM (active)
same,AC50,[11],27.3 µM (active) and 49.9 µM (active)
same,AC50,[15],50 µM (active) and 63.1 µM (active)
C[Si](Cn1cncn1)(c1ccc(F)cc1)c1ccc(F)cc1,AC50,[13],4.26 µM (active)
same,outcome,[1],inactive
same,AC50,[14],8.85 µM (active)
same,outcome,[2],inactive
same,outcome,[3],inactive
same,outcome,[4],inactive
same,outcome,[5],inactive
same,AC50,[6],4.71 µM (active)
same,AC50,[7],5.85 µM (active)
same,outcome,[8],inactive
same,AC50,[9],20.1 µM (active)
same,AC50,[11],22.5 µM (active)
same,outcome,[15],inactive
CCc1cccc(CC)c1N(COC)C(=O)CCl,AC50,DIO2 (gene 1734),61.1 µM (active)
same,AC50,DIO3 (gene 1735),52.3 µM (active)
CC(C)[C@H](C(=O)O[C@H](C#N)c1cccc(Oc2ccccc2)c1)c1ccc(Cl)cc1,AC50,[13],14.6 µM (active)
same,AC50,[1],4.67 µM (active)
same,AC50,[14],4.15 µM (active)
same,AC50,[2],17.6 µM (active)
same,outcome,[3],inactive
same,outcome,[4],inactive
same,AC50,[5],0.703 µM (active)
same,AC50,[6],4.07 µM (active)
same,AC50,[7],4.47 µM (active)
same,AC50,[9],0.732 µM (active)
same,outcome,[11],inactive
same,AC50,[15],20.9 nM (active)
CCCSP(=O)(OCC)SCCC,AC50,[13],27.9 µM (active) and 50.5 µM (active)
same,outcome,[1],inactive
same,AC50,[14],24.9 µM (active) and 22.7 µM (active)
same,outcome,[2],inactive
same,outcome,[3],inactive
same,outcome,[4],inactive
same,outcome,[5],inactive
same,AC50,[6],50 µM (active) and 29.9 µM (active)
same,AC50,[7],36.2 µM (active) and 27.2 µM (active)
same,outcome,[8],inactive
same,AC50,[9],24.3 µM (active) and 26.5 µM (active)
same,AC50,[11],15.7 µM (active) and 15.4 µM (active)
same,AC50,[15],20.6 µM (active) and 18.7 µM (active)
